This is an account of results in ChEMBL document CHEMBL3988442, “University of Dundee, Small-Polar-MMV Screening Library” (2021).

The campaign covered roughly 48,000 compounds. About 13,000 (27%) showed an effect of 50% or more. The list shows a part of the results.

This experiment deals with Wolbachia pipientis. Briefly: Anti-Wolbachia Cell-Based Screen. It counts as functional. Also on record: scale not given: in the data most compounds retested in dose-response had high values. The settings on record: 5 µM.
Turning to `CN(C)Cc1ccc(C(=O)N2CCCC(n3cccn3)C2)cc1` (stereo not drawn), the “Percent Effect” value is 13.31%. Regarding `CCCc1cnc(C)nc1NC(C)Cc1cnccn1` (stereo not drawn), the “Percent Effect” value is listed as -13.48%. As to `COc1ccccc1CC(=O)NS(=O)(=O)c1ccc(C(N)=O)cc1`, the “Percent Effect” value is 6.119%. For the molecule `CS(=O)(=O)NC1CCc2[nH]c(=O)ccc2C1` (stereo not drawn), the “Percent Effect” value is listed as 99.95%.

As for `CNC(=O)C1CN(c2cc(C)ncn2)CCN1Cc1ccccc1` (stereo not drawn), the “Percent Effect” value turned out to be 91.54%. On to `Cc1nn(C)c(C)c1C1COCCN1C(=O)CC(C)(C)C` (stereo not drawn), for which the “Percent Effect” value was -9.995%.

For the molecule `COc1ccc(CCNC(=O)CC(NC(N)=O)c2ccccc2)cc1` (stereo not drawn), the “Percent Effect” value is recorded as 5.015%. For `c1ccc(O[C@H]2COCCN(CC3CC3)C2)cc1`, the “Percent Effect” value is given as -13.37%. In the case of `CN1CCC(CNC(=O)c2cccc(NC(N)=O)c2)c2ccccc21` (stereo not drawn), the “Percent Effect” value amounted to -10.01%.

`COCC(=O)N1Cc2nccn2CC(COc2cccnc2)C1` (stereo not drawn): the “Percent Effect” value turned out to be 115.8%. Then `c1nc2n(n1)CC(NCc1nc(-c3ccsc3)no1)CC2` (stereo not drawn), with -6.7%. For the molecule `COc1cccnc1NC(=O)COc1ccc(F)cc1F`, the “Percent Effect” value is reported as 10.02%.

Regarding `COc1ccc2cccc(CC(=O)NCCCc3n[nH]c(C)n3)c2c1`, the “Percent Effect” value is -4.195%. Then `Cc1ccc(NC(=O)N(C)Cc2cnn(C)c2)cc1OCC(F)F`, with -4.297%. Then `COC(=O)NC1(C(=O)Nc2ccc(-c3cc[nH]n3)cc2)CCCC1`, with -10.93%. `CNC(=O)c1cccnc1NCc1ccc(Cn2ccnc2)cc1`: the “Percent Effect” value is recorded as -15.36%.

Consider `CN1C(=O)C(C)(C)COc2cc(NS(=O)(=O)c3ccccc3)ccc21`, for which the “Percent Effect” value was 19.53%.

Take `COc1ccc(C2OC(COc3ccccc3Br)=NN2C(C)=O)cc1` (stereo not drawn): the “Percent Effect” value was -8.819%.

Take `COc1ccc(C2CCCN2c2cnccn2)c(OC)c1` (stereo not drawn): the “Percent Effect” value amounted to 8.264%.

Turning to `CC(=O)Nc1ccc(CNC(=O)CNCc2nnc(C)o2)cc1`, the “Percent Effect” value is recorded as -22.07%. For the molecule `OC[C@@H]1CCCN1c1nccc(-c2c[nH]nc2-c2ccncc2)n1`, the “Percent Effect” value came out at 132.9%. Regarding `CN(C)C(=O)CN1CCCC1c1nccnc1Nc1ccccn1` (stereo not drawn), the “Percent Effect” value is recorded as 99.96%. Turning to `O=C(NCC(O)c1ccccc1Cl)c1cccc(-n2cnnn2)c1` (stereo not drawn), the “Percent Effect” value was determined as -6.148%. As for `Cc1cc(C(=O)Nc2nnn[nH]2)ccc1I`, the “Percent Effect” value amounted to -9.005%. On to `CCC(CNC(=O)NC1CCN(C)CC1)Oc1ccccc1Cl` (stereo not drawn), for which the “Percent Effect” value was 5.674%.

Turning to `CC(C)N(CCS(C)(=O)=O)Cc1csc(-c2ccccc2F)n1`, the “Percent Effect” value is -5.187%. To `Cc1ccc(C)c2c(O)cc(CNCCNC(=O)C(C)C)nc12` belongs -21.09%; to `CCC(C)NC(=O)CCn1ccc(C)n1` (stereo not drawn), 122.6%; to `CS(=O)(=O)c1cccc(S(=O)(=O)NC(=O)c2cscn2)c1`, -9.351%. Consider `CCOc1ccc(C#N)cc1NC(=O)N1CCC(N2CCCC2)C1` (stereo not drawn), for which the “Percent Effect” value is reported as -9.106%. In the case of `Cn1ncc2c1C(COCC1CC1)CN(S(C)(=O)=O)C2` (stereo not drawn), the “Percent Effect” value amounted to 3.209%.

With `Cc1cn2nc(N3CCCC3Cn3cncn3)sc2n1` (stereo not drawn), the “Percent Effect” value is on record as 1.731%. To `CC(C)(C)C(N)c1nc(-c2nnc[nH]2)no1` (stereo not drawn) belongs -10.11%; to `CNC(=O)NCC(=O)Nc1ccccc1N1CCc2ccccc21`, -5.269%. Turning to `O=C(c1ccccc1O)N1CCn2c(nnc2C(F)(F)F)C1`, the “Percent Effect” value is given as -8.527%. Regarding `Cn1ccnc1CN1CCC2(CC1)CCN(c1ccccc1)C2=O.O=C(O)C(F)(F)F`, the “Percent Effect” value turned out to be 113.1%. Then `Cn1c(CN2CCOCC2)cc(=O)c(O)c1CN1CCCC1`, with 100.1%; and `Cc1noc(CN2CCN(C(=O)c3ccccn3)CC2)n1`, with -3.094%.

Turning to `N#Cc1ccc(N2CCCN(CCCn3cncn3)CC2)cc1`, the “Percent Effect” value was -1.933%. Turning to `CNC(=O)CN1C(=O)CCC12CCCN(Cc1cccc(F)c1)C2.O=C(O)C(F)(F)F.O=C(O)C(F)(F)F` (stereo not drawn), the “Percent Effect” value came to 0.4911%. Turning to `C=C(C)CN1CCC(NC(=O)NCCc2cccc(C(N)=O)c2)CC1`, the “Percent Effect” value is listed as -8.268%. To `Cc1cnc(CNC(=O)c2cc3c(s2)CCN3S(C)(=O)=O)cn1` belongs -3.088%; to `Cc1cccc(CCNC(=O)CCS(=O)(=O)C2CCCC2)c1`, 1.788%; to `O=C(CC(F)(F)F)Nc1cc(F)ccc1OCC1CCCO1` (stereo not drawn), 91.81%.

As to `O=C(O)C(F)(F)F.O=c1ccc2c(n1CC1CCOCC1)CCN(Cc1ccoc1)CC2`, the “Percent Effect” value amounted to 125.5%.

Take `COc1ccc(C(=O)NCCc2nnc3ccccn23)c(OC)c1`: the “Percent Effect” value is reported as -1.311%. Turning to `Cc1noc(-c2ccc(N3CCCC(C(=O)O)C3)nc2)n1` (stereo not drawn), the “Percent Effect” value is recorded as -4.979%. As for `Cc1ncccc1NC(=O)[C@@H]1CCO[C@@H]2CCN(c3ccccc3)C[C@@H]21.O=C(O)C(F)(F)F.O=C(O)C(F)(F)F`, the “Percent Effect” value was 108.5%.

Turning to `CCc1ccc(C(=O)N2CCCN(Cc3csc(CC)n3)CC2)o1`, the “Percent Effect” value was -14.26%. With `Cc1csc(CNC(=O)N2CCCC(c3nncn3C)C2)n1` (stereo not drawn), the “Percent Effect” value was 102.5%. `N#CC1COCCN1C(=O)c1cccc2cc[nH]c12` (stereo not drawn): the “Percent Effect” value is 105.1%. `CC(C)c1nc2n(n1)CC(NCC(=O)N(C)Cc1cccs1)CC2` (stereo not drawn): the “Percent Effect” value is -0.7675%.

For `Cc1nnc(N2C[C@H](C(=O)NCc3ccco3)[C@@H]3CCO[C@@H]3C2)s1`, the “Percent Effect” value is 0.8381%. In the case of `CCOc1ccc(C(=O)N2CCCC(c3nccn3C)C2)cc1OCC` (stereo not drawn), the “Percent Effect” value was determined as 100.4%.

Regarding `CN(Cc1ccccn1)C(=O)CNC(=O)N1CCc2ccccc2C1`, the “Percent Effect” value amounted to 97.17%. Regarding `CCC1COCCN1C(=O)CNC(=O)c1ccc2c(c1)CCC2` (stereo not drawn), the “Percent Effect” value was -1.675%. On to `Cc1cccc(CN2CCc3cc(C(=O)O)c(N(C)C)nc3CC2)n1.O=C(O)C(F)(F)F.O=C(O)C(F)(F)F`, for which the “Percent Effect” value is on record as 105.7%. For the molecule `COc1c(CNC2CCC(O)CC2)c(C(C)C)nn1C` (stereo not drawn), the “Percent Effect” value is given as 106.7%.

As to `CC(C)c1nc(CN(C)C(=O)c2ccccc2C2CCNC2)cs1` (stereo not drawn), the “Percent Effect” value is 31.56%. With `CC(c1ccco1)N(C)Cc1nc2c(cnn2C)c(=O)[nH]1` (stereo not drawn), the “Percent Effect” value is 2.011%. Regarding `CCCn1nc(-c2nc(COC)no2)ccc1=O`, the “Percent Effect” value is -14.93%. Consider `OCCOc1cc(F)ccc1NCc1nc(-c2cccs2)no1`, for which the “Percent Effect” value came out at 14.46%.

For `Cc1ccc(CN2CCC3(CCCN(S(C)(=O)=O)C3)C2)o1` (stereo not drawn), the “Percent Effect” value is -14.58%.

Consider `CCOc1cccc(NS(=O)(=O)c2cc(C)c(C(=O)O)s2)c1`, for which the “Percent Effect” value is reported as -3.705%. On to `O=C(CO)N1CCC(F)(F)C2(CCN(c3ccccc3)C2)C1.O=C(O)C(F)(F)F` (stereo not drawn), for which the “Percent Effect” value is given as 5.936%. Consider `Cc1cc(C)c2c(N3CCN(Cc4ncccc4C)CC3)ncnc2n1`, for which the “Percent Effect” value is reported as -39.06%. Take `c1csc(N2CCCN(Cc3noc(C4CC4)n3)CC2)n1`: the “Percent Effect” value worked out at 107.3%. Consider `CNc1ncc(CN(C)c2nc(C)c3ccc(S(C)(=O)=O)cc3n2)cn1`, for which the “Percent Effect” value is 9.72%.

Take `c1ccc(Cn2cc(CNc3ncnc4c3CCNCC4)cn2)cc1`: the “Percent Effect” value is 100.8%. Then `Cc1ncc(CN2CCC(n3cc(-c4ccc(F)cc4)nn3)CC2)cn1`, with 6.515%. As to `Cc1ccoc1C(=O)N1CCCN(Cc2cnn(C)c2)CC1`, the “Percent Effect” value is recorded as 85.33%.

In the case of `O=C(NC1CCS(=O)(=O)C1)N1CCN(c2cnccn2)CC1` (stereo not drawn), the “Percent Effect” value is reported as 3.203%. Consider `COCC(=O)N1CCCC(COc2ccccc2C)C1` (stereo not drawn), for which the “Percent Effect” value was -17.48%.

Take `O=C(C1CC(=O)N(C2CCCC2)C1)N1CCN(CCn2cccc2)CC1` (stereo not drawn): the “Percent Effect” value amounted to -10.58%.

Take `Cc1nn(C)c(C)c1CCC(=O)N1CCCC(n2cccn2)C1` (stereo not drawn): the “Percent Effect” value was determined as 104.5%. Turning to `CO[C@H]1CN(C(=O)c2ccc(-c3cc[nH]n3)cc2)CC[C@H]1N`, the “Percent Effect” value was 5.265%.

With `COc1ccc2c(c1)CC(NCc1cccc(NC(C)=O)c1)CC2` (stereo not drawn), the “Percent Effect” value is given as 5.004%. Then `O=C(NCCOCCO)c1cnc(-c2ccccc2)nc1O`, with -4.282%; and `Cc1n[nH]cc1CNCC1(c2cccc(F)c2)CCOCC1.Cl`, with 8.493%.

As to `O=C(c1cccc(F)c1)N1C[C@H]2CCCC(OCc3cccnc3)[C@H]2C1` (stereo partly drawn), the “Percent Effect” value was found to be 7.164%. With `CC1CN(CC(=O)Nc2ccncc2)CCN1c1nccs1` (stereo not drawn), the “Percent Effect” value turned out to be 150.9%. For the molecule `CN(C)CCOCc1cncc2c1CCN(C1CCOCC1)C2.O=C(O)C(F)(F)F.O=C(O)C(F)(F)F.O=C(O)C(F)(F)F`, the “Percent Effect” value is recorded as 96.48%.

With `COC1CCN(C(=O)c2nn(-c3ccc(C(C)C)cc3)cc2O)CC1`, the “Percent Effect” value came out at 2.392%. `CC(C)CS(=O)(=O)N1CCC2(CN(c3cccc(F)c3)C(=O)CN2C)C1.O=C(O)C(F)(F)F` (stereo not drawn): the “Percent Effect” value is 10.41%.

Turning to `COc1ccc(-c2nc(C3(NC(=O)OC(C)(C)C)CCC3)no2)cn1`, the “Percent Effect” value is 3.682%.

As to `Cc1nc2ncnn2c2ccn(-c3cccnc3O)c(=O)c12`, the “Percent Effect” value is recorded as -8.283%. On to `O=C(c1cc(Br)c[nH]1)N1CCN(Cc2ccco2)CC1`, for which the “Percent Effect” value is -4.103%. For `Cc1cnc(NC(=O)NCCOc2ncccc2Cl)s1`, the “Percent Effect” value is recorded as 12.43%. To `O=C(Cn1nc(-c2cccs2)ccc1=O)N1CCCCCC1` belongs 16.15%; to `Cc1ncc(CC(=O)N2CCC(N3C[C@@H](C)O[C@@H](C)C3)CC2)c(=O)[nH]1`, -13.09%.

Consider `N#Cc1ccccc1CN1C[C@@H]2CC[C@H](C1)N(CC1CCC1)C2=O`, for which the “Percent Effect” value is -9.781%. Consider `CCOC(=O)C1CCN(C(=O)CN2CCCC2c2ccccc2C)CC1` (stereo not drawn), for which the “Percent Effect” value is -25.1%. Turning to `O=C(Nc1ccc(F)cc1)C1CNCCN1C(=O)CC1CCCCC1` (stereo not drawn), the “Percent Effect” value is listed as -14.62%. To `O=C(c1ccc2c(c1)CCC2)N1CCN(c2ccc(Cl)cn2)CC1` belongs -15.66%; to `O=C(NCCCn1cncn1)NCC(c1ccccc1)N1CCCC1` (stereo not drawn), 9.834%; to `COc1ccccc1S(=O)(=O)NCC(c1cccn1C)N(C)C` (stereo not drawn), 1.51%. Take `CCn1cc(NC(=O)C2CCN(Cc3noc(C4CC4)n3)CC2)cn1`: the “Percent Effect” value is 113.1%. With `Cc1sc(Br)cc1S(=O)(=O)NCCCN.Cl`, the “Percent Effect” value is given as -10.31%.
